In the OligoGym collection:

Target: RNF122
Assay: pooled miR-30 sensor sort-seq; sequence = guide strand
Conditions: shRNA
Further: reference of the scale not given here.

Row | Sequence | sensor-assay potency score (higher = more potent)
1 | TATAATTGTAACTTCTTGGCAT | 0.823
2 | AAGTCTTCCAGACAGACTGCGC | -0.854
3 | TTTGCTGATAAAATAGCAGCAG | -0.0269
4 | ATATCCGTATCGCTCACTCTGT | -0.868

Target: RNF125
Assay: as above
Conditions: shRNA

Row | Sequence | sensor-assay potency score (higher = more potent)
5 | TTATCTATGTACTTCTGACAAG | -1.25
6 | TGTACTTCTGACAAGTCCGAAT | -0.85
7 | TTATACTCTGATTTCATTCTTT | 0.204
8 | TAGTGGTCCATACTTATCTATG | -1.8
9 | TTCTTGTAGTGGTCCATACTTA | -0.891
10 | TACTTATCTATGTACTTCTGAC | -0.698
11 | ATACTTATCTATGTACTTCTGA | 0.546
12 | ATGTACTTCTGACAAGTCCGAA | -1.03
13 | TAGACTGGTAGCAATACAGGAA | -0.258
14 | TTGTTCTTTAGACTGGTAGCAA | -0.126
15 | TTGTTGTTCTTTAGACTGGTAG | -0.623
16 | TATCTATGTACTTCTGACAAGT | -0.831

Target: RNF14
Assay: as above
Conditions: shRNA

Row | Sequence | sensor-assay potency score (higher = more potent)
17 | TCATCTTGTTACATCCGTCTAA | 0.00357
18 | TCTAAATTCATCTCCATCGTAA | 0.0572
19 | TTACTTTGTGTACTTGACGGAA | -0.835
20 | TTTATTAGCCTCATCCGCTTGC | 0.884
21 | TTTGAGTTCTTCTCTAGCCACT | -1.03
22 | TAAAACATGGTGAACCAGGGTC | 0.147
23 | AATATCGTCGTCAACATCCACA | -1.06
24 | TATCTTGAAATTCTGTGGCAAA | -1.02
25 | ATGTCATCTTGTTACATCCGTC | -0.926
26 | TTCTTCTCTAGCCACTCCTTAC | -0.95
27 | TTTCTGAGAACCAATCTTGAGC | -0.733
28 | TATCGTCGTCAACATCCACAGC | -0.981

Target: RNF157
Assay: as above
Conditions: shRNA

Row | Sequence | sensor-assay potency score (higher = more potent)
29 | TTCCTCTTCATGCAGCACGGAA | -1.64
30 | TTGAGTTTGAGTCCCTGACTGC | -0.461
31 | TTGAGTCCCTGACTGCTGCTGT | 0.522
32 | TACTTGTTTCTGTTTGAGGGGC | 0.142
33 | TTGTCTTTGGGAATGTAGCTGG | 0.177
34 | TTGTACTGCACAGTCTCCGACT | -0.593
35 | TAAGGAAACACAACTGGTCTGT | 0.685
36 | TACCATTCTGGAACTCTTCCGT | 0.188
37 | TTCAATTCCATAGATCTCCTGA | 0.823
38 | TTTCGGATATTGACCAGGCTTC | -1.09
39 | TTGAGTCAAACTTCTCTCCTCC | 0.532
40 | TTCCTCAGCACATTTGACGAGC | -0.263
